Source: PubChem BioAssay (NCATS)
Several values for one entry are separate records, joined by “and”; a condition that tells them apart may be missing. Equal entries are not always repeated. Inconclusive results are not listed. The source holds several records for some structures; these can differ, active in one and inactive in another. Activity calls are given as the source filed them. Calls come from the whole dose curve; as a rule, active = well fitted inhibition curve with a large enough effect; inconclusive = small, poorly fitted or top-dose-only effect; inactive = flat fitted curve, though single readings scatter.

Test: qHTS for Inhibitors of Plasmodium falciparum (HB3) proliferation (AID 504318); note: nearly all actives have a fitted effect of over 60% in size;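 for activity change, negative = inhibition: 0% = DMSO vehicle and -100% = artemisinin control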
Conditions: P. falciparum HB3 in erythrocytes, SYBR Green DNA, 72 h; series mostly up to 7.21 µM; activity change, negative = inhibition: at the top concentration
From the text: Plasmodium falciparum is a virulent malarial parasite that kills 1-2 million people worldwide each year. Malaria not only inflicts tremendous suffering and morbidity on the human population, but has dramatically influenced the course of civilization with profound sociological and economic implications (Shah, S. 2010). Transmitted by mosquitoes, the sporozoite form of the parasite enters the blood stream to infect hepatocytes, where they become merozoites that infect red blood cells (erythrocytes). Within erythrocytes, merozoites begin a […] cycle of growth and division, after which the parasite is released to infect new red blood cells. Gametocytes, which form within erythrocytes as well, circulate in the bloodstream and are ingested by the mosquito, thereby completing the life cycle (see CDC website). To profile malarial lines for differential chemical responses and to identify inhibitors of malarial growth, an assay that measures P. falciparum growth and replication within erythrocytes was employed. This assay uses a DNA binding fluorescent dye (SYBR Green) to detect parasite DNA following cell lysis. Because mature erythrocytes lack DNA, only Plasmodium-derived DNA is detected. The P. falciparum line cp250, derived from a malarial isolate from Cambodia, (Mu, J., et al. 2010) was added to the panel of lines, Dd2, HB3, 7G8 and GB4 in this study. Laboratory of Assay Development and Screening Technology [ADST] and NIH Chemical Genomics Center [NCGC] Boston University, Chemistry Department, Center for Chemical Methodology and Library Development [CMLD-BU] NIH National Institute of Allergy and Infectious Diseases [NIAID]
ADST Assay Protocol Summary: The 1536-well SYBR Green viability assay was based on the method of Bennett et al (2004) and described previously in 1536-well format (Yuan J., et al. 2009). For screening 3 ul culture medium was dispensed into 1536 well black clear bottom plates (Aurora Biotechnologies) using a Multidrop Combi (Thermo Fisher Scientific Inc.), 23 nL compounds in DMSO were added by a pin transfer (Cleveland, P.H. and Koutz, P.J, 2005) using a pin tool-based delivery system (Kalypsys), and 5 ul of erythrocytes infected with P. falciparum one of five lines (cp250, Dd2, HB3, 7G8 or GB4, 0.3% parasitemia, 2.5% hematocrit final concentration) were added. The plates were incubated at 37C in a humidified incubator in 5% CO2 for 72 h, and 2 ul lysis buffer (20 mM Tris HCl, 10 mM EDTA, 0.16% saponin, 1.6% triton X, 10X SYBR Green I (supplied as 10,000X final concentration by Invitrogen) was added to each well. The plates were mixed for 25 sec with gentle shaking and incubated overnight at room temperature in the dark. The following morning, fluorescence intensity at 485(14) nm excitation and 535(25) nm emission wavelengths was measured on an EnVision (Perkin Elmer) plate reader. Plate reads were normalized relative to the control inhibitor (0.29 uM artemisinin) and vehicle (DMSO) wells present on each plate and then corrected by an algorithm using vehicle-only control plates at the beginning and end of the compound plate stack. References Shah, S. (2010). The Fever: how malaria has ruled humankind for 500,000 years. New York, Sarah Crichton Books. CDC web site, http://www.cdc.gov/malaria/about/biology/index.html Mu, J., Myers, R.A., Jiang, H., Liu, S., Ricklefs, S., Waisberg, M., Chotivanich, K., Wilairatana, P., Krudsood, S., White, N.J., et Plasmodium falciparum genome-wide scans for positive selection, recombination hot spots and resistance to antimalarial drugs Nature Genetics 2010, 42, pp 268-271 Bennett TN, Paguio, M., Gligorijevic, B., Seudieu, C., Kosar, A. D., Davidson, E., and Roepe, P. D. Novel, rapid, and inexpensive cell-based quantification of antimalarial drug efficacy Antimicrobial Agents Chemother. 2004, 48(5): pp 1807-10 Yuan J, Johnson RL, Huang RL, Wichterman J, Jiang HY, Hayton K, Fidock DA, Wellems TE, Inglese J, Austin CP, Su XZ. […]
Potency is the fitted concentration of half-maximal effect.

SMILES | activity change, negative = inhibition | Potency
COC(=O)CC=C[C@H](C)[C@@H](NC(=O)C(F)(F)F)c1ccccc1Br | 0.0651% (inactive) | –
Cc1ccccc1Nc1oc(-c2ccccc2)nc1CCc1ccccc1 | – | inactive and 1.69 µM (active)
C=CCOC(=O)N[C@@H](CC(C)C)C(C(=O)OC)=C(C)NCc1ccccc1 | 6.34% (inactive) | –
CCc1cc2c(nc1CC)CCN(CCC(C)=NOC[C@@H](O)[C@H]1O[C@@H]3OC(C)(C)O[C@H]3[C@@H]1O)C2 | – | 2940 nM (active)
COC(=O)C1=C(C)N(Cc2ccccc2)C(=S)NC1c1cccc(C(F)(F)F)c1 (stereo not given) | -9.1% (inactive) | –
CCCCC1=CC2=C(c3ccco3)C(=O)C(C)(OC(=O)c3ccc(OC)cc3)C(=O)C2=CN1Cc1ccc2c(c1)OCO2 (stereo not given) | -1.9% (inactive) | –
COC(=O)CCC(=O)OC1(C)C(=O)C=C2C=C(C3CC3)OC=C2C1=O (stereo not given) | 1.02% (inactive) | –
CC1=CC[C@@H](C)O[C@@]2(C1)C(=O)Nc1cccc(Br)c12 | -6.2% (inactive) | –
O[C@@H]1CO[C@@H](C=Cc2ccccc2)[C@H]1OCc1cccc(Br)c1 | -5.78% (inactive) | –
COC(=O)N[C@@H](c1ccco1)C(C(C)=O)C(=O)OC (stereo not given in full) | -3.26% (inactive) | –
CCN1C(=NCCCOC(C)C)N[C@@H](CCc2ccccc2)[C@H](C(=O)NCCCOC(C)C)[C@H]1C | -11.4% (inactive) | –
COC(=O)N[C@@H](c1ccc(Cl)cc1)C(C(C)=O)C(=O)OC (stereo not given in full) | 10.8% (inactive) | –
O=S(=O)(CCc1ccccc1)c1ccccc1 | 9.52% (inactive) | –
C[C@H]1[C@H](N=[N+]=[N-])[C@H](O)CCO[C@@H]1c1ccccc1 | 3.57% (inactive) | –
COC(=O)C1(C)C=C(Nc2ccc(OC)cc2)C(=O)N1c1ccc(OC)cc1 (stereo not given) | -2.76% (inactive) | –
COc1cccc([C@@H]2Oc3ccc(OC)cc3C(=O)[C@@H]2OC(=O)Nc2cc(OC)c(OC)c(OC)c2)c1 | -12.1% (inactive) | –
COC(=O)C[C@H]1c2ccccc2[C@@H]2C(=C[C@@H](C)[C@H]3C(=O)N(O)C(=O)[C@H]32)N1C(=O)OC | -2.61% (inactive) | –
C=CCC(C)(NCc1ccccc1)C(=O)OCC (stereo not given) | -2.33% (inactive) | –
CC1(OC(=O)C2CCCC2)C(=O)C=C2C=C(c3ccsc3)N(CCN3CCOCC3)C=C2C1=O (stereo not given) | – | inactive
CCN1C(=NCc2cc(OC)c(OC)c(OC)c2)N[C@@H](c2ccccc2)[C@H](C(=O)OC)[C@H]1C | – | inactive

SMILES | activity change, negative = inhibition | Potency
O=C1CCCC1C(O)c1ccc2ccccc2c1 (stereo not given) | -5.29% (inactive) | –
CC(=O)OC[C@H]1O[C@H](C#Cc2ccccc2)C=C[C@H]1O | 5.33% (inactive) | –
COC(=O)C1=C(C)N(CC2CC2)C(=NCCc2cccnc2)NC1c1ccccc1 (stereo not given) | 2.81% (inactive) | –
Cc1ccc2[nH]c3nc(CCCn4ccnc4-c4ccccc4)nnc3c2c1 | -9.19% (inactive) | –
COc1ccc2c(c1)O[C@H](c1ccc3c(c1)OCO3)[C@@H](OC(=O)NCCOc1ccccc1)C2=O | -8.5% (inactive) | –
C=CC1=C2C=C(C3CC3)N(CCN3CCOCC3)C=C2C(=O)C(C)(OC(=O)c2ccco2)C1=O (stereo not given) | – | inactive
COC[C@@H](OC(C)=O)[C@H]1OCc2ccccc2[C@H]1C=Cc1ccccc1 | -10.7% (inactive) | –
COc1ccc(-c2nc3c(c4c2C[C@H](c2ccccc2)OC4)CN(C(=O)N[C@@H](C)C(=O)OC(C)C)CC3)c(C)c1 | – | 1650 nM (active)
C=CCOC(=O)N[C@@H](c1ccccc1)[C@@H](C)[N+](=O)[O-] | 7.36% (inactive) | –
COC(=O)C1=C2C=CCCN2C(=O)NC1c1ccccc1 (stereo not given) | -14% (inactive) | –
CCOC(=O)CN1C(=O)N[C@@H](c2ccccc2)[C@H](C(C)=O)[C@H]1C | – | inactive
COC(=O)C(C(=O)OC)[C@H]1c2ccccc2[C@@H]2C(=C[C@@H](C)[C@H]3C(=O)N(c4ccccc4)C(=O)[C@H]32)N1C(=O)OC | 5.36% (inactive) | –
COC(=O)[C@H](Cc1ccccc1)NC(=O)O[C@@H]1C(=O)c2cc(Br)ccc2O[C@H]1c1ccc2c(c1)OCO2 | -10.2% (inactive) | –
COC(=O)CC=C[C@@H](C)[C@@H](C=NO[C@H](C)c1cn([C@H](CO)Cc2ccccc2)nn1)NS(=O)(=O)c1ccc(C)cc1 | -7.14% (inactive) | –
Cc1cc(O)cc(O)c1C(=O)OC1(C)C(=O)C=C2C=C(C=CCO)OC=C2C1=O (stereo not given) | 6.24% (inactive) | –
C#CCN1C(=O)[C@]2(O[C@H](C)CC3=CCCC32)c2c(Br)cccc21 (stereo not given in full) | -7.41% (inactive) | –
COc1cccc([C@@H]2Oc3ccc(Br)cc3C(=O)[C@@H]2O)c1 | -10.5% (inactive) | –
COC(=O)[C@@H]1C[C@@]23C(=NN=C(SC)C2Nc2ccccc23)N1C(C)=O (stereo not given in full) | 1.98% (inactive) | –
CC1=CC[C@@H](COc2ccccc2)O[C@@]2(C1)C(=O)Nc1ccccc12 | -20.2% (inactive) | –
CCN1C(=O)[C@H]2[C@H]3C(=CC[C@@H]2C1=O)C1(OCCCO1)[C@@H]1O[C@H]1[C@H]3O | 3.2% (inactive) | –
